The text below walks through data of the supplement of paper PMC10127200.

Common to all, as to assay: Euclidean distance of Cell Painting phenotypic profile (signed KS, 77 features) to DMSO centroid (dimensionless distance); 5 or 10 uM (library dependent); higher = stronger phenotypic change vs DMSO (phenoactivity)
Conditions in all cases: 48 h

One test deals with 786-O. In a few lines:
(§1)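 Stained cells were imaged confocally at 20X with 9 fields per well, after 48 h of exposure to library compounds at 10 or 5 uM (set by library; 0.1% DMSO final). The cells were five cancer lines and a healthy fibroblast line. From the images, Harmony extracted 77 features, each expressed as a signed Kolmogorov-Smirnov statistic relative to same-plate vehicle wells. Phenoactivity is measured as Euclidean distance to the median vehicle profile, using plate-position-corrected, correlation-weighted profiles averaged across replicates at the top dose.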

The next test deals with A549. In short, it runs like this:
as §1

The next test deals with DU145. In a few lines:
as §1

In another test the test system is FB. In a few lines: as §1
The next test deals with HEPG2. In a few lines:
as §1

In the next test the test system is OVCAR4. In short, it runs like this: as §1

Each structure is given as a SMILES string. Where a name gives a salt, the structure may show the parent alone.

Regarding `Cc1c(N)c(=O)n(-c2ccccc2)n1C` [4-Aminoantipyrine], the Euclidean distance in the test with 786-O is 1.29; in the test on A549 it was 0.968; in the test with DU145 it was 1.5; in the test on FB, 0.907; in the test on HEPG2, 0.845; in the test on OVCAR4 it was 1.32.
`COC(=O)[C@@H]1[C@H]2C[C@H]3c4[nH]c5ccccc5c4CCN3C[C@@H]2CC[C@@H]1O` [Yohimbine HCl]: the Euclidean distance in the test with 786-O was determined as 1.79; with A549, 0.764; in the test with DU145, 0.901; in the test on FB it was 0.844; in the test with HEPG2 it was 0.549; with OVCAR4, 0.758.
On to `Brc1c(NC2=NCCN2)ccc2nccnc12` [Brimonidine Tartrate], for which the Euclidean distance came out at 0.514 with 786-O; 0.618 with A549; 0.478 with DU145; 0.739 with FB; 0.644 in the test on HEPG2; 0.833 in the test with OVCAR4.
On to `O=C(Nc1ccccc1)Nc1ccc(-c2ccc(C(=O)[C@@H]3CCC[C@H]3C(=O)O)cc2)cc1`, for which the Euclidean distance came to 0.735 in the test with 786-O; 0.898 in the test on A549; 0.804 in the test with DU145; 1.29 with FB; 1.92 in the test with HEPG2; 0.814 in the test on OVCAR4.
As to `c1cc(CN2CCCNCCNCCCNCC2)ccc1CN1CCCNCCNCCCNCC1` [Plerixafor 8HCl (AMD3100 8HCl)], the Euclidean distance was determined as 1.37 in the test with 786-O; 1.38 in the test on A549; 0.691 in the test on DU145; 1.5 in the test with FB; 0.69 in the test with HEPG2; 1.7 with OVCAR4.
Take `COCC(=O)NC/C=C/c1ccc2ncnc(Nc3ccc(Oc4ccc(C)nc4)c(C)c3)c2c1`: the Euclidean distance in the test on 786-O was 0.785; in the test with A549, 1.34; in the test on DU145, 1.13; in the test with FB, 0.952; in the test on HEPG2, 0.896; in the test with OVCAR4, 0.777.
On to `CC(=O)O[C@@]12CO[C@@H]1C[C@H](O)[C@@]1(C)C(=O)[C@H](O)C3=C(C)[C@@H](OC(=O)[C@H](O)[C@@H](NC(=O)OC(C)(C)C)c4ccccc4)C[C@@](O)([C@@H](OC(=O)c4ccccc4)[C@H]21)C3(C)C` [Docetaxel Trihydrate], for which the Euclidean distance is 3.61 in the test with 786-O; 3.08 with A549; 3.17 with DU145; 2.26 in the test with FB; 2.15 in the test with HEPG2; 2.49 in the test on OVCAR4.
Regarding `CN(C)Cc1ccc(-c2nc3cccc4c3n2CCNC4=O)cc1`, the Euclidean distance was found to be 1.75 in the test on 786-O; 1.77 in the test with A549; 1.51 in the test with DU145; 1.3 in the test on FB; 1.62 with HEPG2; 1.41 in the test on OVCAR4.
With `OC[C@H]1O[C@@H](c2ccc(F)c(Cc3cc4ccccc4s3)c2)[C@H](O)[C@@H](O)[C@@H]1O` [Ipragliflozin (ASP1941)], the Euclidean distance is 0.648 in the test with 786-O; 0.591 in the test on A549; 0.895 in the test with DU145; 0.802 in the test with FB; 0.412 in the test with HEPG2; 0.699 in the test with OVCAR4.
Consider `NS(=O)(=O)c1ccc(NC(=O)Nc2ccc(F)cc2)cc1`, for which the Euclidean distance in the test on 786-O is 0.711; in the test on A549 it was 1.08; in the test with DU145, 1.36; in the test on FB, 1.37; with HEPG2, 1.44; in the test with OVCAR4, 0.718.
Regarding `COc1nc(N)nc2c1ncn2[C@@H]1O[C@H](CO)[C@@H](O)[C@@H]1O` [Nelarabine], the Euclidean distance stood at 1.28 with 786-O; 1.4 with A549; 0.995 in the test on DU145; 2.02 in the test with FB; 0.531 in the test on HEPG2; 1.1 with OVCAR4.
As for `NC(=O)c1cnccn1` [Pyrazinamide], the Euclidean distance with 786-O came out at 1.07; in the test with A549, 1.35; with DU145, 0.786; in the test on FB, 1.14; in the test on HEPG2 it was 1.95; with OVCAR4, 1.13.
Regarding `C=CC(=O)Nc1cccc(Nc2nc(Nc3ccc(OCCOC)cc3)ncc2F)c1` [Spebrutinib (CC-292. AVL-292)], the Euclidean distance in the test with 786-O stood at 2.73; with A549 it was 3.75; in the test on DU145 it was 3.51; in the test with FB, 3.98; in the test on HEPG2, 3.25; with OVCAR4, 2.96.
Turning to `C=CCNC(N)=S` [Allylthiourea], the Euclidean distance in the test with 786-O is 1.12; in the test on A549 it was 0.909; with DU145 it was 0.907; in the test on FB, 0.873; with HEPG2, 0.823; in the test on OVCAR4, 1.54.
As for `COc1ncc(-c2ccc3nccc(-c4ccnnc4)c3c2)cc1NS(=O)(=O)c1ccc(F)cc1F`, the Euclidean distance in the test with 786-O was 4.98; in the test on A549, 3.16; in the test on DU145, 2.84; with FB it was 3.96; in the test with HEPG2, 2.53; with OVCAR4, 3.04.
On to `C[C@@H]1CN(C(=O)c2ccc(NC(=O)c3cc(O[C@H](C)c4c(Cl)ccc(F)c4Cl)c(N)nn3)cc2)C[C@H](C)N1` [Ensartinib (X-396) dihydrochloride], for which the Euclidean distance in the test on 786-O came to 5.01; in the test on A549 it was 4.53; in the test with DU145 it was 3.15; in the test with FB, 4.29; in the test with HEPG2, 3.74; in the test on OVCAR4 it was 3.35.
On to `Clc1ccc(C(Cn2ccnc2)OCc2csc3c(Cl)cccc23)c(Cl)c1` (centres undefined) [Sertaconazole nitrate], for which the Euclidean distance in the test on 786-O came to 1.47; with A549, 1.42; in the test on DU145 it was 1.2; in the test on FB, 1.26; with HEPG2 it was 0.627; in the test on OVCAR4 it was 1.61.
Regarding `CN(C)CCN1C(=O)c2cccc3cc(N)cc(c23)C1=O` [Amonafide], the Euclidean distance in the test on 786-O was determined as 3.45; in the test on A549, 4; with DU145 it was 2.47; in the test on FB, 3.29; with HEPG2, 4.06; in the test on OVCAR4 it was 3.48.
Turning to `Cc1c(Cl)cccc1Nc1ccccc1C(=O)O` [Tolfenamic Acid], the Euclidean distance with 786-O was found to be 1.28; in the test on A549 it was 0.83; in the test on DU145, 0.762; in the test on FB, 0.742; in the test on HEPG2, 0.5; in the test with OVCAR4, 1.19.
`Clc1ccc(Cn2c(CN3CCCC3)nc3ccccc32)cc1` [Clemizole]: the Euclidean distance with 786-O turned out to be 1.07; with A549, 0.265; in the test on DU145, 1.22; with FB, 0.972; in the test with HEPG2 it was 0.65; in the test with OVCAR4, 0.648.
As for `C=C[C@](C)(O)CC[C@@H]1[C@@]2(C)CCCC(C)(C)[C@@H]2CC[C@@]1(C)O` [Sclareol], the Euclidean distance in the test on 786-O stood at 0.617; in the test with A549, 0.762; with DU145, 0.574; with FB it was 0.717; with HEPG2, 0.546; in the test on OVCAR4, 1.39.
On to `CCCCc1nc(C)c(CC(=S)N(C)C)c(=O)n1Cc1ccc(-c2ccccc2-c2nnn[nH]2)cc1` [Fimasartan], for which the Euclidean distance in the test with 786-O worked out at 0.829; in the test on A549, 0.807; in the test on DU145, 0.902; with FB it was 0.862; in the test on HEPG2, 0.679; in the test with OVCAR4, 0.989.
For the molecule `N=C(N)NC(=O)c1nc(Cl)c(N)nc1N` [Amiloride HCl dihydrate], the Euclidean distance amounted to 1.53 in the test on 786-O; 1.27 in the test on A549; 1.11 with DU145; 1.58 in the test on FB; 0.663 with HEPG2; 1.28 with OVCAR4.
For `CC(C)(C(=O)c1cccnc1)c1cccnc1` [Metyrapone], the Euclidean distance in the test with 786-O is 1.56; with A549, 1.55; with DU145, 0.902; in the test on FB, 1.36; in the test with HEPG2, 0.932; with OVCAR4, 1.85.
